Data taken from PubChem BioAssay (NCI).
About 83,000 compounds went through this panel and 20% of them were active in at least one assay; those are over-represented in the sample as a whole.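 Single-dose data. Exposure time 48 hours. Values below 10 considered active.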 The source made the active and inactive calls.

The compounds below were run on SR leukemia (assay: NCI-60 one-dose screen, 48 h (100 = growth as untreated, 0 = no growth, -100 = all killed)). Conditions: 10 µM unless noted.

| SMILES | growth |
| --- | --- |
| COc1c(F)ccc(C(=O)Nc2ccc3nc(NC(=O)C4CCCN(S(=O)(=O)c5ccc(Br)s5)C4)sc3c2)c1F (stereo not drawn) | 44.3% (inactive) |
| Cc1ccc(-c2nc(Nc3ccccc3S(N)(=O)=O)c3ccccc3n2)cc1 | 46.7% (inactive) |
| Clc1cccc(Cl)c1/C=C/c1cc(/C=C/c2ccc(Br)cc2)c2ccccc2n1 | 92.4% (inactive) |
| COc1ccc(/C=C/c2n(Cc3ccc4ccccc4c3)c3ccccc3[n+]2Cc2ccc3ccccc3c2)cc1 | -34.9% (active) |
| C#CCOc1cc(N(CC)CC)ccc1C(C(=O)NC(C)(C)C)N(C(=O)C1CCc2cc(F)ccc2O1)c1ccc(Br)cc1 (stereo not drawn) | 54% (inactive) |
| CSc1ccc(C(=O)Nc2ccc3nnn(/C(C#N)=C/c4ccccn4)c3c2)cc1 | -9.41% (active) |
| COC(=O)/C=C/c1cccc2c1C(=O)NC(C)(c1cc3ccccc3oc1=O)N2 (stereo not drawn) | 58.7% (inactive) |
| O=C(COc1ccc2c(c1)CCCC(=O)N2)NCc1ccccc1 | 27.6% (inactive) |
| COc1ccc(Cc2nn(CC(=O)N/N=C/c3ccc(F)cc3)c(=O)c3c(C)noc23)cc1 | 53.2% (inactive) |
| CCCSc1nc(NCCc2c[nH]c3ccccc23)c(C#N)c(-c2ccc(F)cc2)n1 | 6.1% (active) |
| O=C(O)Cn1c(O)c(/C=C2/C=c3cc4c(cc3=NC2=O)OCCO4)sc1=S | 89.2% (inactive) |
| COc1ccc(C(=O)/C=C/c2ccc(OCc3ccc(F)cc3)c(OC)c2)cc1OC | 7.52% (active) |
| Cn1cc(-c2cc(N)n3nc(-c4c[nH]c5ccccc45)cc3n2)c2cc(Br)cnc21 | -29.5% (active) |
| CC(=O)/C=C/c1cccc2c1C(=O)NC(C)(c1cc3cc(Br)ccc3oc1=O)N2 (stereo not drawn) | -0.625% (active) |
| CCN(CC)c1ccc(/C=N/Nc2nc(-c3ccc(Br)cc3)cs2)c(O)c1 | 3.58% (active) |
| CC1(C)CC[C@]2(C(=O)O)CC[C@]3(C)C(=CCC4[C@@]5(C)C[C@@H](O)[C@@H]6OC(c7ccco7)OC[C@@]6(C)C5CC[C@]43C)C2C1 (stereo partly drawn) | 18.2% (inactive) |
| C/C(=N\N=C\c1cc([N+](=O)[O-])ccc1Cl)c1ccc2c(c1)Nc1ccccc1S2 | 31.3% (inactive) |

| SMILES | growth |
| --- | --- |
| CN(C)c1nc(NCCNS(=O)(=O)c2ccc(C3=Nc4c(N)nc(N)nc4NC(c4ccc(C(F)(F)F)cc4)C3)cc2)nc(Nc2ccc(F)cc2)n1 (stereo not drawn) | -23.2% (active) |
| Cn1cc(-c2cc(N)n3nc(-c4cn(C)c5ccc(Cl)cc45)cc3n2)c2ccccc21 | 99.7% (inactive) |
| O=C(/C=C/c1ccc(-c2ccccc2)cc1)c1nc2ccccc2n1Cc1ccc(Br)cc1 | 2.11% (active) |
| COc1cc2c(c(OC)c1OC)C(=O)CC(c1cccc(NC(=O)c3cc(NC(=O)[C@H](CO)NC(=O)OC(C)(C)C)ccc3Cl)c1)O2 (stereo partly drawn) | 19.4% (inactive) |
| CC(=O)c1cccc(NC(=O)CCC(=O)NS(=O)(=O)c2ccc(C)cc2)c1 | 99.3% (inactive) |
| C#CCOc1ccc(/C=N/Nc2nc(-c3ccc(F)cc3)cs2)cc1OC | 25.5% (inactive) |
| CC1(C)CC[C@]2(C(=O)O)CC[C@]3(C)C(=CCC4[C@@]5(C)C[C@@H](O)[C@@H]6OC(c7ccccc7Br)OC[C@@]6(C)C5CC[C@]43C)C2C1 (stereo partly drawn) | 12.5% (inactive) |
| COc1cc2oc(-c3cccc(C(=O)Nc4ccc(Cl)cc4)c3)cc(=O)c2c(OCCNC(=O)[C@H](CCC(=O)OC(C)(C)C)NC(=O)OC(C)(C)C)c1OC | 72.9% (inactive) |
| O=C(O)c1ccc(-c2ccc(/C=N/NC(=O)c3[nH]c4ccc(Br)cc4c3-c3ccccc3)o2)cc1 | 5.35% (active) |
| CCCCc1c(Nn2cnnn2)no[n+]1[O-] | 36.9% (inactive) |
| CC1=C(C(=O)OCc2ccccc2)C(c2c(O)cc(O)cc2O)n2c(nc3ccccc32)N1 (stereo not drawn) | 18.5% (inactive) |
| O=C(/C=C/c1cccc(OCc2ccccc2)c1)c1nc2ccccc2[nH]1 | -33.3% (active) |
| CC(=O)OCC1OC(OC2C(COC(C)=O)OC(n3cc(COc4ccc5ccc(=O)oc5c4)nn3)C(OC(C)=O)C2OC(C)=O)C(OC(C)=O)C(OC(C)=O)C1OC(C)=O (stereo not drawn) | 98.1% (inactive) |
| COc1ccc2oc3c4[nH]c5ccccc5c4c4c(c3c2c1)C(=O)N(C(=O)OC(C)(C)C)C4=O | -5.86% (active) |
| O=C(c1ccccc1)c1ccc2nc(-c3ccc(F)cc3)[nH]c2c1 | 27.9% (inactive) |
| CC1(C)CC[C@]2(C(=O)Nc3ccc(Br)cc3)CC[C@]3(C)C(=CCC4[C@@]5(C)C[C@@H](O)[C@H](O)[C@@](C)(CO)C5CC[C@]43C)C2C1 (stereo partly drawn) | -9.66% (active) |
